Laboratory results as given in PubChem BioAssay (NCI).
This is part of a sample that, as a whole, favours compounds with a hit. Of some 83,000 tested, about 20% had one in any assay.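 Note: values are percent growth. 100 is the growth of untreated cells, values between 100 and 0 indicate rising inhibition; between -100 and 0 indicates cell death.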 A number with no mark means an inactive call. Activity calls are given as the source filed them. Rule for the calls: active = growth percent below 10; inactive = the rest.

How the values were obtained:
Assay in all cases: NCI-60 one-dose screen, 48 h (100 = growth as untreated, 0 = no growth, -100 = all killed)
Conditions in all cases: 10 µM unless noted
DU-145 prostate = test system: DU-145 prostate
K-562 leukemia = test system: K-562 leukemia
MALME-3M melanoma = test system: MALME-3M melanoma
MDA-MB-231 breast = test system: MDA-MB-231 breast
RXF 393 renal = test system: RXF 393 renal
SF-268 CNS = test system: SF-268 CNS
SF-295 CNS = test system: SF-295 CNS
SF-539 CNS = test system: SF-539 CNS
UACC-257 melanoma = test system: UACC-257 melanoma
M14 melanoma = test system: M14 melanoma
HCT-15 colon = test system: HCT-15 colon
HT29 colon = test system: HT29 colon
SNB-75 CNS = test system: SNB-75 CNS
SNB-19 CNS = test system: SNB-19 CNS
U251 CNS = test system: U251 CNS
PC-3 prostate = test system: PC-3 prostate
SK-MEL-5 melanoma = test system: SK-MEL-5 melanoma
LOX IMVI melanoma = test system: LOX IMVI melanoma
SK-MEL-28 melanoma = test system: SK-MEL-28 melanoma
UACC-62 melanoma = test system: UACC-62 melanoma

Compound | growth (DU-145 prostate) | growth (K-562 leukemia) | growth (MALME-3M melanoma) | growth (MDA-MB-231 breast) | growth (RXF 393 renal) | growth (SF-268 CNS) | growth (SF-295 CNS) | growth (SF-539 CNS) | growth (UACC-257 melanoma) | growth (M14 melanoma) | growth (HCT-15 colon) | growth (HT29 colon) | growth (SNB-75 CNS) | growth (SNB-19 CNS) | growth (U251 CNS) | growth (PC-3 prostate) | growth (SK-MEL-5 melanoma) | growth (LOX IMVI melanoma) | growth (SK-MEL-28 melanoma) | growth (UACC-62 melanoma) [%]
NC(=O)c1ccc[n+]([C@@H]2O[C@H](COP(=O)([O-])OP(=O)(O)OC[C@H]3O[C@@H](n4cnc5c(N)ncnc54)[C@H](O)[C@@H]3O)[C@@H](O)[C@H]2O)c1 | 105% | 109% | 115% | 98% | 125% | 104% | 108% | 90.3% | 108% | 104% | 97.3% | 106% | 104% | 110% | 99.5% | 114% | 112% | 92.9% | 103% | 
O=C(NCCCNc1cc(-c2cn(-c3ccccc3)nc2-c2cccc(O)c2)ccn1)c1ccccc1 | 49.7% | -4.2% (active) | -5.89% (active) | -6.57% (active) | 24% | 44.1% | 12% | 27.3% | -49.2% (active) | 3.42% (active) | 1.17% (active) | -2.39% (active) | 23.1% | 65.7% | 27.9% | 27.2% | -37.8% (active) | 17.3% | 4.17% (active) | 
COc1cc2c(cc1-c1c(C)noc1C)ncc1nc(C3CCCCC3)n(C3CCC(OC(F)F)CC3)c12 (stereo not given) | 63% | 20.1% | 41.7% | 35.9% | 36.5% | 57% | 33.9% | 47% | 40.3% | 39.6% | 25.3% | 19.9% | 23.3% | 55.8% | 25.1% | 16.8% | 9.79% (active) | 17.8% | 46.6% | 
COc1cc(/C=C/C(=O)c2c(C)nc3ccccc3c2/C=C/c2ccc(C)cc2)cc(OC)c1OC | 14.7% | 12% | 39.5% | 16.6% | 3.96% (active) | 44.7% | 38.8% | 19.5% | 43.8% | 23.9% | -19.4% (active) | 14% | 22.7% | 40.1% | 20.9% | 25.8% | 26% | -22.8% (active) | 20.3% | 
CCOC(CN=Cc1cc(C)c2[nH]c3ccccc3c2c1C)OCC | 101% | 95.1% | 124% | 108% | 102% | 92.5% | 92.4% | 100% | 90.3% | 94.4% | 97.8% | 108% | 88.9% | 91.9% | 89.5% | 101% | 105% | 96.3% | 103% | 
CN(c1ccccc1)c1ccc2c(c1)OCCC21CC1Nc1cnccc1C(=O)O (stereo not given) | 88.8% | 41.2% | 67.5% | 72.8% | 76.4% | 60.2% | 44.2% | 52.7% | 77.5% | 81.2% | 27.1% | 75.8% | 67.3% | 66.6% | 43.9% | 52.4% | 48.7% | 34.3% | 69.1% | 
COc1cccc(C(=O)NCCCNc2cc(-c3cn(-c4ccccc4)nc3-c3cccc(OC)c3)ccn2)c1 | 65.8% | 22.8% | 51.7% | 44% | 66.8% | 63.9% | 44% | 85.3% | 30% | 34.4% | 35.5% | 27.7% | 63.5% | 65% | 39.7% | 27.4% | 9.17% (active) | 51.8% | 65.7% | 
CC1SC(c2ccc(OCc3ccccc3)cc2)N(NC(=O)C(O)(c2ccccc2)c2ccccc2)C1=O (stereo not given) | 89.6% | 40.9% | 72.3% | 76.5% | 51.4% | 71.4% | -20.7% (active) | 74.4% | 78.3% | 57.2% | 60.9% | 38.1% | 77.5% | 69.3% | 66% | 30.1% | 94.9% | 58.9% | 78.2% | 
COc1cc2ncn3c(=O)c4c5c(sc4nc3c2cc1OC)CCCC5 | 105% | 146% | 89.8% | 90.6% | 105% | 94.3% | 101% | 99.2% | 119% | 91.2% | 99.9% | 91.8% | 85.1% | 93.2% | 98.7% | 87.6% | 102% | 98.6% | 106% | 
C=CCn1c(C)nc2cc(Nc3nc(N4CCCC4)nc4ccccc34)ccc21 | 73.8% | 1.94% (active) | 122% | 42% | 52.4% | 86.9% | 83.7% | 90.1% | 115% | 89.7% | 79.4% | 5.63% (active) | 83.6% | 107% | 96.6% | 98.7% | 62.4% | 2.4% (active) | 80.1% | 
CC(C)(C)c1ccc(/C=C/C(=O)Nc2ccc(O)cc2)cc1 | 70.3% | 4.2% (active) | 67% | 53% | 90.9% | 59.7% | 79.5% | 40.6% | 64.9% | 28.4% | 43.4% | 18.7% | 96.6% | 83.3% | 72.8% | 59% | 51.4% | -3.96% (active) | 86.5% | 
O=C1NC(=Nc2ccc(Cl)cc2)S/C1=C\c1cn(-c2ccccc2)nc1-c1ccccc1 | 89% | 92.1% | 83.8% | 88.4% | 97% | 84.5% | 94.5% | 81% | 91.6% | 97.1% | 76% | 77.5% | 65.8% | 90.2% | 18.4% | 56.5% | 94.9% | 90.5% | 97.8% | 87.1
C=C(C)[C@@H]1CC=C2c3sc(-c4ccc(C)cc4)nc3C[C@@H](C)[C@]2(C)C1 | 114% | 97% | 104% | 107% | 113% | 99.7% | 104% | 102% | 105% | 100% | 104% | 98.8% | 87.4% | 101% | 97.5% | 95.5% | 101% | 95.3% | 103% | 
c1ccc2cc3nc4cc5ccccc5cc4nc3cc2c1 | 110% | 95.1% | 134% | 86.6% | 137% | 97.7% | 134% | 108% | 98.2% | 101% | 96.9% | 103% | 89.3% | 97.2% | 101% | 85% | 102% | 86.1% | 96.9% | 
CCc1c2c(nc3ccc(OC(=O)OCc4ccc(B5OC(C)(C)C(C)(C)O5)cc4)cc13)-c1cc3c(c(=O)n1C2)COC(=O)[C@]3(O)CC | 4.84% (active) | 13.1% | -43.9% (active) | 17.4% | -64.7% (active) | -7.41% (active) | 0.0181% (active) | -62.9% (active) | -60% (active) | 4.15% (active) | 9.28% (active) | 24.8% | -21.5% (active) | 1.62% (active) | -57.2% (active) | 14.9% | -84.2% (active) | -67.8% (active) | -0.304% (active) | 
CN(C)c1ccc(-c2cc(-c3ccc(Nc4nc(Nc5ccc(Cl)cc5)nc(Nc5ccc(Cl)cc5)n4)cc3)no2)cc1 | 47.7% | 24.8% | 54% | 35.6% | -42.1% (active) | 45% | -16.8% (active) | 46.1% | 65.7% | 61.6% | 39% | 33.9% | 19.6% | 65.7% | 27.4% | 6.65% (active) | 34.5% | 29% | 31.3% | 
